Laboratory results published in PubChem BioAssay (NCI).
Compounds without any hit were thinned out: in the full panel of roughly 83,000, 20% have a hit.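 Each cell line was grown in a 96-well plate and treated with one concentration of compound for 48 hours. Values below 10 were considered active.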 A number with no mark means an inactive call. Calls of active or inactive are those of the source.

Each compound was assayed on MDA-MB-468 breast (assay: NCI-60 one-dose screen, 48 h (100 = growth as untreated, 0 = no growth, -100 = all killed)). Details: 10 µM unless noted.
`Cc1cc2nc3c4cc([N+](=O)[O-])ccc4n(CCN(C)C)c3nc2cc1C` was tested, and the growth was -39.1% (active).
For `CN1C(=O)N(C)C2C1NC(=S)N2/N=C/C=C/c1ccccc1[N+](=O)[O-]` (centres undefined), the growth was 6.39% (active).
`CC(C)CCNCC(C)(C)O` showed a growth of 112%.
With `O=S(=O)(NCCCNc1nccc(-c2[nH]c(-c3ccccc3)nc2-c2ccc(F)c(O)c2)n1)c1cccc2ccccc12` the growth was 48.8%.
